In the library only some 2.8% were active in any assay of this set; here they are far more common.
IP6K1 inhibitor – IP6K1 kinase inhibition | IP6K1 kinase, ADP-Glo luminescence, 2 h; hits give low values | activity change, % (series mostly up to about 58 µM) | 0.81% of 140,000 active; in the data active = activity change below about -25%; note: % is set by controls: 0 for no effect and ±100 for the full control effect
Target sequence (Q92551 whole entry, looked up): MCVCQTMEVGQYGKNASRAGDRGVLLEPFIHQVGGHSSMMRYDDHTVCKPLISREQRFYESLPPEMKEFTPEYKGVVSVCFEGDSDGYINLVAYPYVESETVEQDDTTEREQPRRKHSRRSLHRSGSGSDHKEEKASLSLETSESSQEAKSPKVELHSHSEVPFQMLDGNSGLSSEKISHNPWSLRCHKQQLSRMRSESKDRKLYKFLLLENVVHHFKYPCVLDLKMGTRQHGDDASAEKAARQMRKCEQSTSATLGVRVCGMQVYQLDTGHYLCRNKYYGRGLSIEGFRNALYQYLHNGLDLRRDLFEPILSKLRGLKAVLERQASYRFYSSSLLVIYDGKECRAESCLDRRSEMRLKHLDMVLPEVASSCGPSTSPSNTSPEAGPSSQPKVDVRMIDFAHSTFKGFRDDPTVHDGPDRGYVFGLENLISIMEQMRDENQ
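ADP-Glo luminescence measures ADP made by human IP6K1 during a 2 h RT reaction with ATP/IP6 (mix at 1.3 mM/130 uM); top library doses 57.5 and 19.1 uM final.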
HEK293 viab – counter-screen for SNCA expression inhibitors: cell viability; HEK-293-SNCA-luc viability, GF-AFC fluorescence, 24 h; 0.12% of 150,000 active; Potency, µM (series often up to 57.1 µM), without a hit: at the highest dose activity change, negative = cytotoxicity, actives largely listed as cytotoxic;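 note: potency is the fitted concentration of half-maximal effect; 0% = DMSO-treated cells and -100% = medium-only wells without cells; nearly all actives have a fitted effect of over 30% in size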
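HEK-293-SNCA-luc cells (1500/well) plated 24 h, then exposed 24 h to a dilution series; GF-AFC added 30 min at 37C, fluorescence 405/540 nm; normalised to medium-only and DMSO wells, Hill fit.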
KDM5B inhibitor – blocks human KDM5B histone demethylase activity; Q9UGL1; KDM5B demethylase, FDH-coupled NADH fluorescence (FDH is formaldehyde dehydrogenase); Potency, µM (doses to about 57.7 µM), most hits filed as inhibitors; 2.6% of 220,000 active; note: potency is the fitted concentration of half-maximal effect; 0% is about no effect; nearly all actives have a fitted effect of over 70% in size
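Inhibition is measured as reduced NADH fluorescence generation from FDH coupling to formaldehyde release. Truncated KDM5BΔAP at 200 nM final acts on H3K4me3 peptide (12.5 µM in substrate mix) in pH 7.5 HEPES buffer with Tween-20, 30 min, room temperature.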
SNCA expr inh – SNCA gene expression inhibition; 0.17% of 140,000 active; HEK-293 SNCA-luciferase knock-in, luminescence, 24 h; Potency, µM (highest dose often 57.2 µM), for inactives: top-dose activity change, negative = inhibition, usual class: inhibitors;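 note: potency is the fitted concentration of half-maximal effect; plate controls were DMSO cells for no effect and cell-free wells for full effect; nearly all actives have a fitted effect of over 45% in size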
IP6K1 conf – confirmation of human IP6K1 inhibitors | shares compounds with IP6K1 inhibitor | recombinant IP6K1 kinase, ADP-Glo luminescence, 2 h | Potency, µM (titrated, usually from 49 µM), for inactives: top-dose activity change, negative = inhibition, hits mostly inhibitors | 13% of 1,200 active | AID 1645852; note: potency is the fitted concentration of half-maximal effect; % is set by controls: 0 for no effect and ±100 for the full control effect; nearly all actives have a fitted effect of over 65% in size
* marks the source's active call; other numbers are inactive results; i = inactive; ? = inconclusive; nt = no result given; [ ] = another dose, or the depositor's remark. Unless noted, calls come from the whole dose curve; as a rule, active = well fitted curve in the direction sought with a large enough effect; inconclusive = small, poorly fitted or top-dose-only effect, or another doubt; inactive = no such curve, though single readings can be large; an effect the other way counts as inactive or inconclusive.

SMILES	IP6K1 inhibitor	HEK293 viab	KDM5B inhibitor	SNCA expr inh	IP6K1 conf
CNC(=O)c1cc(C2CC2)nc2c1c(C1CCN([S+](=O)([O-])c3cccc(C(F)(F)F)c3)C1)nn2C (centres undefined)	2.5	nt	nt	nt	nt
COC1CCCN(c2cc(-c3cccnc3)nc3c(C)noc23)C1 (centres undefined)	1.1	9.9%[87.6 µM]	i	-7.8%[87.6 µM]	nt
COc1ccc(CN2CCNC(=O)C2CC(=O)NC2CCOCC2)c(F)c1 (centres undefined)	nt	nt	i	nt	nt
Cc1ccc(CNC(=O)Cc2c(C)c3c(cc(C)c4c(C)coc43)oc2=O)cc1	-26.5*	2.3%	i	-5.2%	-19.8%
COc1ccccc1NC(=O)c1c(NC(=O)c2ccccc2Cl)sc2c1CCC2	-30.5*	11.4%	i	8.8%	11.5%
CC(C)CNC(=O)c1cn2cc(-c3ccc(C(F)(F)F)cc3)sc2n1	-3.8	-5.2%	nt	?	nt
CC(=O)Nc1ccc(-n2c(CCC(=O)O)ccc2-c2ccc(Br)cc2)cc1	-41.2*	1.7%	?	-8.3%	-8.4%
Cc1ccc(-c2nc(C(=O)N3CCN(c4cc(C)ccc4C)CC3)no2)cc1	12.4	11.0%	?	33.4%	nt
O=C(Cn1c(=O)oc2cc(Cl)ccc21)Nc1cccc(C(F)(F)F)c1	-28.4*	-9.6%	i	?	28.0%
Cc1c(O)nc(SCC(=O)Nc2cccc(C(F)(F)F)c2)n(-c2ccccc2)c1=O	nt	nt	i	nt	nt
COc1cc(/C=C(\C#N)C(=O)c2ccc(O)c(O)c2)cc(I)c1O	nt	-16.1%	nt	2.1%	2.06µM*
O=C(c1cc(-c2ccccc2F)cc2c1OCCN2Cc1cccnc1)N1CCCC1	-16.0	?	?	11.3%[87.6 µM]	nt
COc1cccc(CNc2ncc(-c3ccc(Br)cc3)n2C)c1	-35.2*	-7.6%	?	28.6%	?
Cc1ccc([S+](=O)([O-])N2CCC(C(=O)N3CCCC(c4nc5ncccc5[nH]4)C3)CC2)cc1 (centres undefined)	8.0	-2.5%	nt	?	nt
O=C1c2ccccc2-[n+]2ccc3c([nH]c4ccccc43)c21	nt	?	nt	3.04µM*	-24.4%
COc1ccc(NS(=O)(=O)c2ccc3nc(-c4ccccc4)[nH]c3c2)cc1	-31.3*	-19.4%	i	-29.7%	-17.4%
O=S(=O)(NCc1ccc(F)cc1)c1ccc(N2CCCCS2(=O)=O)cc1	-31.6*	3.4%	i	-17.5%	15.8%
NC(=O)Cc1c[nH]c2ncc(-c3cccc(O)c3)cc12	-38.4*	-4.3%[87.6 µM]	?	-23.3%[87.6 µM]	?
Cc1ccc(-c2ccccc2CN2CCC(C(=O)N3CCC(c4ccccc4)CC3)CC2)cc1Cl	-7.1	nt	nt	nt	nt
COc1ccc(CNC(=O)C(=O)NCC(c2ccco2)S(=O)(=O)c2ccc(Cl)cc2)cc1 (centres undefined)	-29.0*	3.7%	i	-5.0%	20.4%
COc1cc(OC)cc(-n2c(=O)c3ccccc3n(Cc3ccccc3C#N)c2=O)c1	-27.8*	-18.8%	i	6.8%	-14.1%
Cc1ccc(Sc2ccc(NC(=O)c3cccc(C)c3C)cc2)c(C)c1	nt	nt	i	nt	nt
O=C(Nc1ccc(N2CCC(N3CCCCC3)CC2)c(C(=O)O)c1)c1ccccc1	-37.0*	3.7%	?	14.6%	?
COc1ncccc1-c1cnc2[nH]cc(CC(N)=O)c2c1	-29.2*	2.4%[87.6 µM]	31.6µM*	68.6%[87.6 µM]	?
COc1cccc(-c2cnc3[nH]cc(CC(N)=O)c3c2)c1	-44.1*	3.8%[87.6 µM]	35.5µM*	0.3%[87.6 µM]	?
SMILES	IP6K1 inhibitor	HEK293 viab	KDM5B inhibitor	SNCA expr inh	IP6K1 conf
CC1CCN(C(=O)CC#N)CC1N(C)c1ncnc2[nH]ccc12 (centres undefined)	-8.0	6.8%	nt	nt	-2.7%
COc1ccc(-c2cnc3[nH]cc(CC(N)=O)c3c2)cc1OC	-31.0*	-7.3%[87.6 µM]	?	16.1%[87.6 µM]	?
CCOc1ccc(-c2cc(C(=O)Nc3ccc(NC(C)=O)cc3)no2)cc1	-26.9*	12.2%	?	13.6%	-4.6%
O=C(Cc1c[nH]c2ncc(-c3cccc(Cl)c3)cc12)NCc1cccnc1	-27.3*	-13.8%[87.6 µM]	?	0.9%[87.6 µM]	?
O=C1C(N2CCN(Cc3ccc[nH]3)CC2)CCN1Cc1ccccn1 (centres undefined)	7.8	-2.1%	?	12.2%	-6.4%
CC(C)c1ccc(OCc2cc(=O)n3c(-c4ccccc4)csc3n2)cc1	-30.7*	-14.0%	?	31.8%	-7.3%
Cc1cccc(C)c1NC(=O)CN(C)S(=O)(=O)c1ccc2[nH]c3c(c2c1)CCCC3	-26.3*	-3.5%	?	-15.6%	20.9%
Cc1ccc(-n2ncc(C(=O)N3CCN(c4ccc(Cl)cc4)CC3)c2C2CCN(C(=O)OC(C)(C)C)CC2)c(C)c1	-35.2*	-1.0%	i	-9.4%	9.8%
CN(C)c1ccc(C2CC(c3c(O)n(C4CCCCC4)c(=O)[nH]c3=O)=Nc3ccccc3S2)cc1 (centres undefined)	-31.9*	3.5%	?	-14.3%	15.6%
O[C@@H]1CCC2CC1[C@@H](O)CN2Cc1ccc(-c2ccccc2)cc1 (some centres undefined)	14.6	nt	nt	nt	nt
O=C(NCCC1CCCCC1)c1ccc2nccn2c1	-5.0	1.5%[87.6 µM]	28.2µM*	83.1%[87.6 µM]	nt
O=C(NCC1CC1)c1ccc2nnc(-c3cccc(C(F)(F)F)c3)n2c1	-5.3	-9.8%	nt	-9.0%	nt
Cc1cc(Nc2nc(-c3ccccc3)nc3ccccc23)n[nH]1	-26.2*	-19.8%	nt	nt	?
CCC(Cn1cnc(-c2ccccc2)c1-c1ccc(C#N)cc1)N1CCN(C)CC1 (centres undefined)	7.2	-20.2%	?	-11.6%	nt
Cn1c(SCc2coc(-c3cccs3)n2)nnc1-c1ccccc1F	nt	nt	i	nt	nt
CNC(=O)c1cc2cc(-c3c(C)noc3C)nc(-c3ccccc3OC)c2o1	-14.0	-1.3%[87.6 µM]	?	32.4%[87.6 µM]	nt
CCCN(C(=O)Cn1ncc2c([nH]c3ccccc32)c1=O)c1ccc(F)cc1	-37.4*	14.3%	i	-28.8%	-16.2%
CC(C)c1ncc(-c2cc(C(=O)N(C)C(C)C)c3ccc(F)cc3n2)cn1	8.5	2.8%	i	-11.6%	nt
Cc1ccc2c(C(=O)N3CCN(c4ccccc4F)CC3)cc(NC(=O)C(C)C)cc2n1	6.1	-2.6%	?	-27.5%	nt
COc1cccc(-c2cn3c(n2)N(C(=O)Cn2ccnc2)CCC3)c1	2.3	8.9%	i	70.9%	nt
N#Cc1ccc(CN2CCCC3(C2)NC(=O)c2ccccc2O3)cc1 (centres undefined)	26.2	-7.2%[87.6 µM]	i	1.4%[87.6 µM]	nt
Cc1noc(C)c1[S+](=O)([O-])NC1CCN(c2ccc3nnc(-c4ccccc4)n3n2)CC1	-14.3	nt	nt	nt	nt
O=C1CC(c2ccccc2)Sc2nc(-c3ccc(F)cc3)nn21 (centres undefined)	-26.6*	10.4%	i[11.5 µM]	-1.9%	1.9%
O=C(c1nccc2ccccc12)N1CCC(c2noc(C3CC3)n2)C1 (centres undefined)	2.2	-3.0%	i	-18.7%	nt
Cc1c(Cn2c(C)nc3c(C(=O)O)cc(N4CCOCC4)cc32)cccc1C(F)(F)F	-7.5	6.6%	nt	-15.4%	-12.1%
CCC1CCC(c2ccc(C(C)=O)cc2)CC1 (centres undefined)	nt	nt	i	nt	nt
